Screening data (PubChem)
NIH3T3 tox: kills NIH 3T3 cells; 94,000 tested, 4.3% active; Potency, µM (highest dose often 96.7 µM), hits mostly inhibitors; NIH 3T3 viability, CellTiter-Glo ATP luminescence, 48-72 h; note: nearly all actives have a fitted effect of over 55% in size
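NIH 3T3 cells at 400 cells/well received 23 nL of compound by pintool and were incubated 48 or 72 h at 37 °C. Viability was read as ATP-coupled CellTiter-Glo luminescence.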
GPT2 inhibitor: inhibitors of human GPT2 alanine aminotransferase. Potency, µM (doses to about 57.7 µM), usual class: inhibitors. 100,000 tested, 0.25% active. AID 1671188. Recombinant GPT2, coupled pyruvate oxidase/HRP Amplex Red fluorescence; note: nearly all actives have a fitted effect of over 60% in size
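GPT2 10ng/uL, a-KG 250uM, L-Ala 2mM, HEPES pH7.5 + 0.0001% Tween; 30 min RT. Then Amplex mix (PO/HRP/ThPP), 30 min RT dark, fluorescence. AOA 50uM used as positive control.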
hNpr1 antagonist: blocks ANP-stimulated signaling of human Npr1 receptor; P16066; HEK293 hNpr1 GloSensor cGMP, ANP-stimulated luminescence; Potency, µM (series often up to 46.3 µM), usual class: inhibitors; 76,000 tested, 1.6% active; AID 1347048; calls by dose curve; note: nearly all actives have a fitted effect of over 60% in size
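HEK293 cells stably expressing human Npr1 and cGMP GloSensor pGS-40F, loaded 2 h with 2% GloSensor reagent, given compound 30 min at room temperature. Luminescence read before and 20 min after 0.1 nM hNppA.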
HEK cytotox: HEK 293 cell cytotoxicity | HEK 293 viability, ATP luminescence (CellTiter-Glo), 48-72 h | Potency, µM (series often up to 115 µM), hits mostly inhibitors | 94,000 tested, 6.6% active; note: nearly all actives have a fitted effect of over 60% in size
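ATP-coupled CellTiter-Glo luminescence served as viability read-out, recorded 10 min after reagent addition at room temperature. HEK 293 cells, 250 cells/well, had been incubated with pintool-transferred compound for 48 or 72 hr at 37 degree Celsius.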
FLuc inh: Photinus pyralis luciferase inhibition | purified P. pyralis luciferase, luminescence, biochemical | Potency, µM (doses to about 115 µM), hits mostly inhibitors | 76,000 tested, 2.5% active; note: nearly all actives have a fitted effect of over 65% in size
Target sequence (P08659 whole entry, looked up): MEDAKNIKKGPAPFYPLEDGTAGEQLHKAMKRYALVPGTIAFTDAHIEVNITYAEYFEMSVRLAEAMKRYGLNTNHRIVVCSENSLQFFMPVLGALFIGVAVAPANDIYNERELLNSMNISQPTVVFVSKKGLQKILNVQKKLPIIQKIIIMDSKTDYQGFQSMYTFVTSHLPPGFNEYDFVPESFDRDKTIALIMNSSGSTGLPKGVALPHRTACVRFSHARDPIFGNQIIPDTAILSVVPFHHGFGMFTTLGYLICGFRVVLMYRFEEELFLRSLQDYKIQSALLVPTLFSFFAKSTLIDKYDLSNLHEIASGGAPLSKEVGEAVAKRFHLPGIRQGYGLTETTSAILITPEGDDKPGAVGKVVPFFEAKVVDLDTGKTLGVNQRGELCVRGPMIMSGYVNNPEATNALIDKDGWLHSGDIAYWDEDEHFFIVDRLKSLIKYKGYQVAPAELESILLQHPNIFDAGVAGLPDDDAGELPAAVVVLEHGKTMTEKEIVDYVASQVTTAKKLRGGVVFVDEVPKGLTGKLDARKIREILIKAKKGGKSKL
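Luminescence read by CCD imager after adding enzyme (10nM final) to wells holding compound, titrated in qHTS. Substrates 10uM each D-luciferin and ATP; buffer 50mM Tris acetate pH 7.5, 10mM Mg acetate, Tween-20, BSA.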
Of the large screens only hits and unclear results are named; the others gave an inactive call. The list is not random: actives were taken first. Their share in the collection is about 10%. Unless noted, calls come from the whole dose curve; as a rule, active = well fitted curve in the direction sought with a large enough effect; inconclusive = small, poorly fitted or top-dose-only effect, or another doubt; inactive = no such curve, though single readings can be large; an effect the other way counts as inactive or inconclusive.

CCOc1ccc2c(n1)CCN(C(=O)c1ccc(C)cc1)C2	none
COc1ccc(CC(=O)N2CCC(N3C(=O)c4c(c(C)nn4-c4ccccc4)C3C(C)C)C2)cc1 (configuration not stated)	NIH3T3 tox 40µM, HEK cytotox inconclusive (no result: GPT2 inhibitor, hNpr1 antagonist, FLuc inh)
F[C@@H]1CN(C2CCC2)C[C@@H]1OCc1nc2ccccc2o1	FLuc inh 79µM
Cn1ncc2c(C(=O)Nc3cccc(Cl)c3)cc(-c3ccc(Cl)nc3)nc21	NIH3T3 tox inconclusive, HEK cytotox inconclusive (no result: hNpr1 antagonist, FLuc inh)
COc1ccc2nc3n(c2c1)[C@@H](CNS(=O)(=O)Cc1ccccc1)COC3	NIH3T3 tox 89.1µM, HEK cytotox inconclusive
CCC(=O)NC1CCN(c2ccnc3ccnn23)C1 (configuration not stated)	none (no result: hNpr1 antagonist, FLuc inh)
Cc1ccc(C(=O)Nc2ccc3c(N4CCOCC4)ncnc3c2)cc1	NIH3T3 tox inconclusive, HEK cytotox inconclusive, FLuc inh 16µM
CCCN1CCN(C(=O)c2ccc(-c3ccc(N4CCCCC4)nc3)cc2)CC1	NIH3T3 tox inconclusive, HEK cytotox inconclusive, FLuc inh inconclusive
O=C(NCc1ccccn1)c1csc(N2CCN(c3ccccc3)CC2)n1	NIH3T3 tox inconclusive, HEK cytotox 40µM
COC(=O)CC(NC(=O)Nc1cccn2nc(C)nc12)c1ccccc1 (configuration not stated)	none
Cc1ccc(-c2noc([C@@H]3Cc4nc[nH]c4CN3C(=O)Nc3ccc(Cl)cc3)n2)cc1	NIH3T3 tox inconclusive, GPT2 inhibitor inconclusive, hNpr1 antagonist inconclusive, HEK cytotox inconclusive, FLuc inh 39.8µM
COc1ccc(-c2cc(-c3ccncc3)cn3cncc23)cc1	NIH3T3 tox 35µM, HEK cytotox inconclusive
CCN1CCN(C(=O)c2cc(-c3ccccc3C(F)(F)F)nc3c2cnn3C)CC1	none (no result: GPT2 inhibitor, hNpr1 antagonist, FLuc inh)
COc1ccc(S(=O)(=O)N2CCc3c(C(=O)NCCN(C)C)cccc32)cc1	NIH3T3 tox inconclusive, HEK cytotox inconclusive, FLuc inh inconclusive
O=C(O)C1CN(C(=O)c2csc(-c3cccs3)n2)CCO1 (configuration not stated)	none
Cc1cc(C)cc(C(=O)NC2CCN(c3cc(-c4ccccc4)[nH]n3)C2)c1 (configuration not stated)	HEK cytotox inconclusive
COc1cccc(-c2ccc(CN3CCCC3C(=O)NC3CCCC3)cc2)c1 (configuration not stated)	NIH3T3 tox inconclusive, HEK cytotox inconclusive (no result: hNpr1 antagonist, FLuc inh)
O=C1NCCCCCCN(C(=O)c2ccncc2)[C@H]2C[C@H](c3nc(Cc4ccccc4)no3)C[C@@H]12	none
Cc1cc(C(=O)N2C[C@@H](Oc3ccccc3)C[C@H]2C(=O)N2CCCC2)n(C)n1	none
COc1cccc(CN2CCC(F)(C(=O)N3CCCC3)CC2)c1OC	NIH3T3 tox inconclusive, HEK cytotox inconclusive (no result: hNpr1 antagonist, FLuc inh)
O=C(N[C@@H]1CN(C(=O)NC2CCCCC2)CCC[C@H]1O)c1ccc(OCc2ccccc2)cc1	NIH3T3 tox inconclusive, HEK cytotox inconclusive
Cc1ccccc1C(=O)NC1CCN(c2ccnc3ccnn23)C1 (configuration not stated)	NIH3T3 tox inconclusive, HEK cytotox inconclusive (no result: hNpr1 antagonist, FLuc inh)
CCN1c2cc(C(=O)Nc3cc(C)cc(C)c3)ccc2C(=O)N2CCCCC21 (configuration not stated)	NIH3T3 tox inconclusive, HEK cytotox 28µM
O=C(NCCc1ccccc1)c1ccc2c(c1)OCCN(c1ccccc1)C2	NIH3T3 tox inconclusive, HEK cytotox inconclusive, FLuc inh inconclusive
COc1ccc(CN2CC3(C2)C(=O)N(Cc2cccc(Cl)c2)C(=O)[C@@H]2C[C@@H](O)CN23)c2ccccc12	NIH3T3 tox inconclusive, GPT2 inhibitor inconclusive, HEK cytotox inconclusive
COCCNc1cc(-c2ccc(F)cc2)nc2c(C)noc12	NIH3T3 tox inconclusive
COc1cccc(CNC(=O)c2ccc(-c3ccc(N4CCSCC4)nc3)cc2)c1	hNpr1 antagonist inconclusive, HEK cytotox inconclusive, FLuc inh inconclusive
C[C@H]1CN(C(=O)C2CCCC2)C[C@@H]1c1nc(-c2ccccc2)no1	NIH3T3 tox 32µM, HEK cytotox inconclusive, FLuc inh inconclusive
COc1ccc(-c2cc(N3CCCC(NC(=O)c4cc(C)cc(C)c4)C3)n[nH]2)cc1 (configuration not stated)	NIH3T3 tox 40µM, GPT2 inhibitor inconclusive, HEK cytotox 45µM, FLuc inh inconclusive
O=C(CNC(=O)c1ccc(-c2cccc(C(F)(F)F)c2)cc1)NCc1ccc(F)cc1	NIH3T3 tox inconclusive, HEK cytotox inconclusive (no result: hNpr1 antagonist, FLuc inh)
O=C(C1CCCC1)N1CC2(CCN(Cc3ccccn3)CC2)Cc2ccccc21	NIH3T3 tox inconclusive, HEK cytotox 100µM (no result: hNpr1 antagonist, FLuc inh)
CC1CCN(C(=O)c2ccc(-c3ccc(N4CCSCC4)nc3)cc2)CC1	NIH3T3 tox inconclusive, hNpr1 antagonist inconclusive, HEK cytotox 20µM, FLuc inh inconclusive
C[C@]1(CO)[C@H]2Cc3sc(NC(=O)c4ccc(F)cc4)nc3[C@@H](CC(=O)N3CCOCC3)[C@]2(C)CC[C@H]1O	none
CC(=O)NCc1nnc2n1C(C(=O)Nc1ccc(C)cc1)CC2 (configuration not stated)	none (no result: hNpr1 antagonist, FLuc inh)
COc1ccc(-c2cc(N3CCCC(NC(=O)c4ccc(C(F)(F)F)cc4)C3)n[nH]2)cc1 (configuration not stated)	NIH3T3 tox 45µM, HEK cytotox inconclusive
COc1ccc(C(=O)N[C@@H]2CN(Cc3ccccc3)C[C@H]2CN(C)C)cc1F	NIH3T3 tox 20µM, HEK cytotox 6.3µM (no result: hNpr1 antagonist, FLuc inh)
COc1ccc(C(=O)N2CCC(n3cc(-c4nc(C(C)C)no4)nn3)C2)cc1OC (configuration not stated)	none
CC(C)C(=O)N1CCC2(CC1)OC(=O)N(Cc1ccccc1)C2(C)c1cccnc1 (configuration not stated)	NIH3T3 tox 20µM
O=C1CO[C@H]2CCN(Cc3ccncc3Cl)CC[C@@H]2N1c1ccccc1	NIH3T3 tox 79µM, HEK cytotox 45µM
CC(C)c1ccc([S+](=O)([O-])c2nnn3c2nc(NCc2ccncc2)c2ccccc23)cc1	NIH3T3 tox 39.8µM, HEK cytotox 50.1µM (no result: hNpr1 antagonist, FLuc inh)
O=C(c1ccc(C(F)(F)F)cc1)N1CCC2(C1)C(=NC1CCCCC1)NC(=O)N2c1cc(F)cc(F)c1 (configuration not stated)	NIH3T3 tox 25.1µM (no result: hNpr1 antagonist, FLuc inh)
CN1CCN(C(=O)c2ccc(-c3ccc(N4CCSCC4)nc3)cc2)CC1	NIH3T3 tox inconclusive, HEK cytotox inconclusive, FLuc inh 35µM
O=C(NCC1CC1)c1cccc(OC2CN(Cc3ccc(F)cc3F)C2)c1	NIH3T3 tox inconclusive, HEK cytotox inconclusive
Cc1cn2nc(C(=O)NCC3CCCCC3)cc2c(=O)[nH]1	FLuc inh inconclusive
CCc1nc(CN2CCOC(c3ccc4cc(OC)ccc4c3)C2)no1 (configuration not stated)	NIH3T3 tox inconclusive, HEK cytotox inconclusive, FLuc inh 40µM
CC1(C)CC2CC(C)(CN2C(=O)CC(c2ccccc2Cl)c2c[nH]c3ccccc23)C1 (configuration not stated)	NIH3T3 tox inconclusive, HEK cytotox 25.1µM
COc1ccc(-c2cnc3[nH]cc(CC(=O)NCCN(C)C)c3c2)cc1	NIH3T3 tox 50.1µM, HEK cytotox 100µM
COc1ccc(C(=O)N2CCCC(c3noc(COc4ccccc4F)n3)C2)cc1OC (configuration not stated)	NIH3T3 tox inconclusive, HEK cytotox inconclusive
CC(C)NC(=O)C1CCc2sc(C(=O)N3CCCCCC3)cc2C1 (configuration not stated)	none
COc1ccccc1Oc1c(CCC(=O)NCc2ccco2)c(C)nn1-c1ccc(F)cc1	NIH3T3 tox inconclusive, HEK cytotox inconclusive
